± gives the standard deviation of the averaged measurements. The full ranking holds about 33,000 sequences; the median of “E-score (rank enrichment, -0.5 to 0.5)” is about -0.0043, and the highest 2% start at about 0.24. The sample holds the highest values, similar sequences and a random draw of the others, so the mix is not that of the screen.
What follows are sequences tested on 2Sp-muMax20 (muMax20 with two 2,6-bis(methyl)pyridine Cys staples) (assay: PBM 8-mer E-score (E-score (rank enrichment, -0.5 to 0.5)); higher = stronger preferential binding).
Method: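 Protein binding microarray (universal PBM chip covering all 10-mers in fixed probe flanks) with chemically synthesized human Max(13-93) bHLH-LZ analogs (not full-length Max) bearing noncanonical residues (hArg, Tha, Aib, Nle at 65) and aromatic Cys staples. Read-out per 8-mer (and its reverse complement): E-score (rank-based enrichment, -0.5 to 0.5) and Z-score of median probe intensity.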

Sequence	PBM 8-mer E-score
AACAGATC	0.243 ± 0.058
CCAGCTTA	-0.129 ± 0.07
AAACATAG	0.0784 ± 0.084
GGACGCAA	0.0641 ± 0.04
CTCAGGTC	-0.298 ± 0.018
AGCTGACT	-0.0778 ± 0.023
AAAATTAT	0.252 ± 0.027
TAAATGTA	0.281 ± 0.054
AGACCCCA	0.284 ± 0.052
AAAAAGCT	0.282 ± 0.011
AATCCCGG	-0.104 ± 0.0059
ATCAATTC	0.159 ± 0.024
AAGGCCGC	-0.0467 ± 0.032
CTTCGAGA	-0.0158 ± 0.028
ACCTCCAG	-0.161 ± 0.079
AAATATTA	0.28 ± 0.067
GAACGGTA	-0.0592 ± 0.0044
AGTTCACA	0.0105 ± 0.0032
GATATATA	0.204 ± 0.027
TATGGGGA	0.283 ± 0.028
CTACACTA	0.111 ± 0.081
ATGGGCGA	0.0316 ± 0.058
AATAATGA	0.238 ± 0.017

Sequence	PBM 8-mer E-score
ATGCATTA	0.319 ± 0.0086
CTCATGAG	0.319 ± 0.028
CGGTTCGA	-0.0332 ± 0.043
CAGCGATC	-0.158 ± 0.022
CTATCATA	0.185 ± 0.013
GTAAATAA	0.157 ± 0.059
TCACAAAA	0.0933 ± 0.021
CCTAATTA	0.0904 ± 0.21
CTAGCTGA	-0.0742 ± 0.045
ATGTATCC	-0.111 ± 0.0078
GATAACTA	0.245 ± 0.029
CATTAGTA	-0.0474 ± 0.081
ACCGCCCG	-0.242 ± 0.065
AGCATGCG	0.275 ± 0.0033
CTCGCCGC	-0.0225 ± 0.15
CCCGTCCC	-0.0481 ± 0.028
AATTCCCC	0.123 ± 0.015
ATTACATC	0.126 ± 0.094
CCACCCGG	-0.213 ± 0.012
CTTCTTTA	0.245 ± 0.01
AACGCCCT	-0.0766 ± 0.052
CAAAGAGG	0.00199 ± 0.021
AATAATTC	0.189 ± 0.046

Sequence	PBM 8-mer E-score
ACGCCCCC	-0.168 ± 0.036
CGACGAGA	-0.147 ± 0.078
ATAATCTA	0.141 ± 0.07
CATTATAA	0.246 ± 0.1
GACGGGCA	-0.0942 ± 0.011
CCCCACAC	0.229 ± 0.021
AATCCCAC	0.00653 ± 0.032
AAGGCCGG	-0.146 ± 0.023
TAGGATCA	-0.0923 ± 0.052
GAGCAGTA	0.113 ± 0.0065
CACTATAA	-0.0291 ± 0.0069
ACTGGCTC	-0.126 ± 0.031
GCATGCGC	0.164 ± 0.06
GGCCTTAA	0.0324 ± 0.052
CCCCTCCA	0.236 ± 0.033
AGGTCTCC	-0.0447 ± 0.033
AGCGTGAC	0.0983 ± 0.058
CGCGCCAC	0.0139 ± 0.054
GATTCCCA	0.0167 ± 0.092
TACGTGGA	0.0461 ± 0.0044
AGTCTCGA	0.0438 ± 0.016
ATATAACG	0.302 ± 0.039
GGCCTATA	-0.243 ± 0.01

Sequence	PBM 8-mer E-score
AGGGGTTA	0.124 ± 0.052
ATCAATTG	0.255 ± 0.068
ACAAGCAC	-0.115 ± 0.13
CCCGTCCA	-0.241 ± 0.017
ATTAGGTA	0.0384 ± 0.028
AAGACCCA	0.0969 ± 0.13
CTCACGTC	-0.00269 ± 0.06
TTATATAA	0.282 ± 0.044
ATACAAGA	0.0902 ± 0.1
CTGTCATA	0.179 ± 0.043
GATGAATA	0.201 ± 0.093
CAGGAACC	-0.307 ± 0.049
ACGTGGTG	0.236 ± 0.017
AAAGATAA	0.218 ± 0.028
CTTTCCGA	-0.294 ± 0.038
TGCCGTAA	-0.113 ± 0.098
GCCCACCC	0.417 ± 0.02
CACGTGAA	0.392 ± 0.022
CAGTAGCG	-0.205 ± 0.045
AATCCACT	-0.0636 ± 0.11
CACGCGCA	0.0178 ± 0.093
AACACACA	0.118 ± 0.081
ATCACGCC	0.192 ± 0.043

Sequence	PBM 8-mer E-score
TCTTCGCA	0.0987 ± 0.026
CCCCAGGG	-0.293 ± 0.032
ATAAATAA	0.171 ± 0.053
CTATTTCA	0.126 ± 0.099
CGATATAG	0.116 ± 0.068
ATTACCCC	0.169 ± 0.065
CTCCTCTA	-0.151 ± 0.013
ATAGAATA	0.171 ± 0.011
CTCATTAA	0.273 ± 0.031
CCGTCGAG	-0.0626 ± 0.0034
GCACGTAC	0.0252 ± 0.017
TAGTCAAA	0.27 ± 0.033
ACATGCAT	0.333 ± 0.0087
GAGCTTAC	0.0525 ± 0.066
AATGAATT	0.179 ± 0.031
ATGTGGCG	0.0809 ± 0.017
CGCGACTC	0.0134 ± 0.05
TGGATACA	0.213 ± 0.13
AGTTCCCC	-0.0334 ± 0.025
